Assay results reported in PubChem BioAssay AID1159580 (chemical genetic matrix, 2015).
The campaign covered roughly 5,500 compounds. About 2,000 (36%) were called active. Not shown: some 18% with an inconclusive outcome. Rule as the data show it: active = normalized growth mostly below about 0.91 (no sharp cut-off); inconclusive = no clear call, values can overlap the other calls; inactive = mostly above about 0.92. This is one part of the list.

Experiment: chemical genetic growth profiling, strain panel (AID 1159580);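 also: tested at 20 µM; growth read once vehicle control cultures reached saturation at 30 °C; 1 = growth at the plate median or of vehicle wells; lower values mean less growth of the strain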
Details: S. cerevisiae deletion strains, growth OD

Measured: normalized growth

CCCN1CC(CSC)CC2c3cccc4[nH]cc(c34)CC21 (stereo unspecified)
inactive: locus YAL040C, strain CLN3, stronger effect = lower value 1 | locus YCL061C, strain MRC1 (second series), stronger effect = lower value 0.998 | locus YDR150W, strain NUM1, stronger effect = lower value 0.997 | locus YDR363W, strain ESC2, stronger effect = lower value 0.989 | locus YER002W, strain NOP16, stronger effect = lower value 1.01 | locus YGR078C, strain PAC10, stronger effect = lower value 1.01 | locus YMR307W, strain GAS1, stronger effect = lower value 0.999 | locus YNL128W, strain TEP1, stronger effect = lower value 1.02 | locus YNL153C, strain GIM3, stronger effect = lower value 0.998 | locus YNL175C, strain NOP13, stronger effect = lower value 1.02 | locus YNL197C, strain WHI3, stronger effect = lower value 1.01 | locus YNL224C, strain SQS1, stronger effect = lower value 1.08 | locus YOR083W, strain WHI5 (second series), stronger effect = lower value 1.02

COC(=O)[C@H](Cc1ccccc1)NC(=O)/C(=C1\OC(=O)C(c2ccccc2)=C1O)c1ccccc1
inactive: locus YHR030C, strain SLT2, stronger effect = lower value 1.05 | locus YHR079C, strain IRE1, stronger effect = lower value 1.06 | locus YJL095W, strain BCK1, stronger effect = lower value 0.998 | locus YJR066W, strain TOR1, stronger effect = lower value 0.992 | locus YLR113W, strain HOG1, stronger effect = lower value 0.961 | locus YNL183C, strain NPR1, stronger effect = lower value 0.98 | locus YOR231W, strain MKK1, stronger effect = lower value 1.04 | locus YPL256C, strain CLN2, stronger effect = lower value 1.05
